Compound activity (PubChem)
FEN1 inhibitor = inhibitors of human flap endonuclease 1; P39748; Recombinant FEN1 flap cleavage, fluorescence, 15 min; Potency, µM (top dose mostly 114 µM), actives largely listed as inhibitors; hit rate 0.35% among 390,000; AID 588795; note: nearly all actives have a fitted effect of over 65% in size
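FEN1 at 10 nM, compound pretreatment for 15 min (room temperature), 50 nM final substrate to initiate; endpoint reads at 0 and 15 min; DMSO-only plates used as vehicle background.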
TDP1 inh = blocks human tyrosyl-DNA phosphodiesterase 1; recombinant TDP1, AlphaScreen DNA substrate cleavage; Potency, µM (highest dose often 130 µM), most hits filed as inhibitors; hit rate 0.28% among 350,000; AID 485290; note: nearly all actives have a fitted effect of over 40% in size
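Signal: AlphaScreen proximity between streptavidin donor and anti-FITC acceptor beads on intact substrate. Reaction: Tdp1 1 nM, substrate 15 nM final, 5 min RT after 15 min compound preincubation.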
PI5P4K alpha inh = blocks human PI5P4K alpha kinase activity; P48426; PI5P4Kalpha enzyme, ADP-Glo luminescence, 60 min; active compounds read low; max response, %; hit rate 1.2% among 330,000; AID 652105; active = max response of -50% or lower; inconclusive = between -30% and -50%; inactive = -30% or higher; note: value at the top dose of about 77 µM
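Luminescence from ADP-Glo served as readout of PI5P4Kalpha activity in a qHTS format. Reaction: enzyme, substrate, compound, ATP at 5 microM final, 60 min at RT.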
PGK inhibitor = blocks T. brucei phosphoglycerate kinase. P07378. PGK/GAPDH coupled, Kinase-Glo luminescence, 60 min. hit rate 0.043% among 380,000. Potency, µM (doses to about 57.5 µM), most hits filed as inhibitors. AID 602233; note: nearly all actives have a fitted effect of over 60% in size
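Recombinant glycosomal PGK reaction used 1,3-bisphosphoglycerate generated in-well by GAPDH (100nM final) in 100mM TEA pH 7.6, 5mM MgCl2, 0.01% Tween-20. After 60 minutes at room temperature, ATP was read by Kinase-Glo Plus luminescence end-point.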
WRN inhibitor = WRN helicase (human) inhibition; WRN helicase unwinding, fluorescent forked duplex, kinetic; Potency, µM (top dose mostly 114 µM), hits mostly inhibitors; hit rate 0.46% among 360,000; AID 651768; note: nearly all actives have a fitted effect of over 55% in size
Target sequence (Q14191 whole entry, looked up): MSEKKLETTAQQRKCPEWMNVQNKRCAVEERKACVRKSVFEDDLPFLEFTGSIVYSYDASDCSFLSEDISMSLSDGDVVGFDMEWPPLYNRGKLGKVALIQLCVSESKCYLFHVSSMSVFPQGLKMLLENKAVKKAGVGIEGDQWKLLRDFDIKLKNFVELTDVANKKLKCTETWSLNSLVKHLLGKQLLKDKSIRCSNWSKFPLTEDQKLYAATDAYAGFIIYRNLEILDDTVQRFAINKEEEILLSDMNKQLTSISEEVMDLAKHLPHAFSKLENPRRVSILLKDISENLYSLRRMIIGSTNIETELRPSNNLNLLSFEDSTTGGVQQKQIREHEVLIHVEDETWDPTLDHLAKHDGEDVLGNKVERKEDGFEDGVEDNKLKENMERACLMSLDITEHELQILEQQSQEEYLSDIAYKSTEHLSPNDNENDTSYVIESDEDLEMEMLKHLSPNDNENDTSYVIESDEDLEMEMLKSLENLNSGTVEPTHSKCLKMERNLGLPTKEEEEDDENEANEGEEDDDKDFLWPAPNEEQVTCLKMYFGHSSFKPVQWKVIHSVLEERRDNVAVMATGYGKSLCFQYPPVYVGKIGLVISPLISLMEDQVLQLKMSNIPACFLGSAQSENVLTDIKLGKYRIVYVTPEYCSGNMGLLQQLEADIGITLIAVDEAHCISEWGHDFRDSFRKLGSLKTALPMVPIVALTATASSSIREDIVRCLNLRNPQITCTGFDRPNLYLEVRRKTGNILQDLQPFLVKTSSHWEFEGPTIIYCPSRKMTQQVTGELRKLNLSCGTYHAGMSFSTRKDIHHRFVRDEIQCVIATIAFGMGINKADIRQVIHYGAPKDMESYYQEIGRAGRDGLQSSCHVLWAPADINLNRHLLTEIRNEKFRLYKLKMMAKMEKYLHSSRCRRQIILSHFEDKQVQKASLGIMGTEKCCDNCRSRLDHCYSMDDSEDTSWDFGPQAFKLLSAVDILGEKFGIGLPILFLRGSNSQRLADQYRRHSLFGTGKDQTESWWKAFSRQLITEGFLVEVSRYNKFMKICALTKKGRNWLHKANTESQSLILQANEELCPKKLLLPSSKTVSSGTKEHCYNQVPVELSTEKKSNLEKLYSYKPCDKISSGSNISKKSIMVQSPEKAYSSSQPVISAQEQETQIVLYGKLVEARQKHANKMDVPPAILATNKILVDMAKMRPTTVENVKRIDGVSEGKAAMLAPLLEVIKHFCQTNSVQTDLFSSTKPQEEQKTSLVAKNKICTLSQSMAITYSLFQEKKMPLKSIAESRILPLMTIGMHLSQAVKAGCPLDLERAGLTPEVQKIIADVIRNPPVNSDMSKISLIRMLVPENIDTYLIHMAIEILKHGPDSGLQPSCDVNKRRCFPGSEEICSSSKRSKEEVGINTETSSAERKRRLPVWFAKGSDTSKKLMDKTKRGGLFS
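WRN at 20 nM final was preincubated with compound for 15 min at room temperature; reaction started with 100 nM forked duplex oligonucleotide carrying fluorophore and quencher plus 2 mM ATP (final). Unwinding followed kinetically by red fluorescence (ex 525/em 598 nm).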
Tb PFK block = blocks T. brucei phosphofructokinase; T. brucei PFK, ADP-Glo luminescence; Potency, µM (titrated, usually from 57.5 µM), actives largely listed as inhibitors; hit rate 0.17% among 330,000; note: nearly all actives have a fitted effect of over 60% in size
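Activity is normalized to no-enzyme wells (full inhibition) and 1.25 nM enzyme wells (no inhibition). Reaction: 0.5 mM F6P, 0.1 mM ATP, 45 min RT, ADP-Glo luminescence; concentration-response curves fitted and classed by quality.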
A number is an active result; i = inactive; ? = inconclusive; nt = no result shown; [ ] = dose if it differs, or a comment. Rows were chosen to be rich in hits. Some 1.5% of all compounds tested hit in one or more screens of this group. Unless noted, calls come from the whole dose curve; as a rule, active = well fitted curve in the direction sought with a large enough effect; inconclusive = small, poorly fitted or top-dose-only effect, or another doubt; inactive = no such curve, though single readings can be large; an effect the other way counts as inactive or inconclusive.

SMILES	FEN1 inhibitor	TDP1 inh	PI5P4K alpha inh	PGK inhibitor	WRN inhibitor	Tb PFK block
COC(=O)c1ccccc1-c1ccc(/C=C2\C(=O)N(c3ccccc3)N=C2c2ccccc2)o1	i	i	i	i	i	i
COCCCNC(=O)C1CCN(C(=O)c2cnn(-c3ccccc3)c2-n2cccc2)CC1	i	i	nt	i	nt	nt
O=C(COC(=O)c1ccco1)Nc1nc2ccc([N+](=O)[O-])cc2s1	i	i	-54	i	i	i
Cc1cc(Br)ccc1NC(=O)COC(=O)c1ccccc1OCC(N)=O	i	nt	nt	nt	nt	nt
S=c1[nH]nc2ccccn12	?	nt	-85	i	i	nt
Cc1cc(-c2ccccc2)nnc1NCCN1CCOCC1	i	i	i	i	i	i
Cc1ccc2[nH]c(O)c(N=NC(=O)c3ccc(NS(=O)(=O)c4cccs4)cc3)c2c1	?	nt	-56	i	i	i
COC(=O)CCC(=O)OC1(C)C(=O)C=C2C=C(c3ccsc3)OC=C2C1=O (centres undefined)	32µM	i	-98	i	?	nt
O=c1[nH]c(/C=C/c2cccc([N+](=O)[O-])c2)c([N+](=O)[O-])c(=O)[nH]1	i	nt	-67	i	i[11.6 µM]	i
O=C(CSCc1ccc(Cl)cc1Cl)Nc1ccccc1C(=O)Nc1ccc(C(=O)O)cc1	i	i	i	i	i	i
C[n+]1c(-c2ccccc2)cc2c(=Cc3ccc([N+](=O)[O-])cc3)c3ccccc3n21	i	nt	?	i	?	nt
Nn1c(SCC(=O)Nc2cccc(Br)c2)nnc1C1CC1	i	i	i	i	i	i
N#C/C(=C\c1ccc(N2CCOCC2)o1)c1nc2ccccc2[nH]1	?	i	i	i	50.1µM	i
Cn1c2ccccc2c2cc(/C=N/NC(=O)c3cc(O)ccc3O)ccc21	56µM	i	-90	i	22µM	i
COC(=O)CSc1nc(SC)nc2c1sc1nc(-c3ccco3)c3c(c12)CC(C)(C)OC3	i	nt	i	i	i	nt
COc1ccc(Nc2c3c(nc4ccccc24)CCC3)cc1	i	nt	i	i	i	i
O=C(O)c1cccc(NC(=S)N/N=C/c2ccccc2OCc2cccc(Br)c2)c1	i	nt	?	i	?	i
COc1cc(/C=C(/C#N)C(=O)Nc2ccccc2)ccc1OCc1ccc(C(=O)O)cc1	?	i	i	i	i[11.6 µM]	i
COc1cc([N+](=O)[O-])cc(/C=N/NC(=O)c2ccc(NC(=O)c3ccc(C)cc3)cc2)c1O	i	i	-61.8	i	i	i
O=C(NC(=S)NCCC1=CCCCC1)c1ccccc1Br	i	i	-54	?	i	i
O=C1NC(=O)/C(=C\c2ccc(Br)o2)S1	?	nt	?	i	i	i
COc1cc(COCC(O)CN2CCN(CCN3C(=O)c4cccc5cccc(c45)C3=O)CC2)cc(OC)c1OC (centres undefined)	?	i	i	i	i	i
COc1ccccc1C1NC(c2ccc3c(c2)OCO3)=CC(c2cc(Cl)ccc2O)N1 (centres undefined)	i	i	nt	nt	nt	nt
COc1cccc2sc3cc(C#Cc4ccccn4)ccc3c(=O)c12	i	45µM	i	i	i	i
CCn1c(=S)sc2c(=O)n(CC(=O)Nc3ccccc3C(F)(F)F)c(C)nc21	i	45µM	i	i	i	i
SMILES	FEN1 inhibitor	TDP1 inh	PI5P4K alpha inh	PGK inhibitor	WRN inhibitor	Tb PFK block
Cc1cc(C)nc(NS(=O)(=O)c2ccc(NC(=O)c3ccc(O)cc3O)cc2)n1	i	nt	i	i	i	i
CCOc1ccc(NC(=O)CSc2nc3ccsc3c(=O)n2CCCCC(=O)O)cc1	nt	nt	-65	i	i[11.6 µM]	nt
COc1cc([N+](=O)[O-])cc(/C=N/NC(=O)c2ccc(C)nc2)c1O	i	i	i	i	i[11.6 µM]	i
Cc1cc(C)cc(C(=O)C[n+]2cccc(Br)c2)c1	i	nt	nt	nt	nt	nt
COc1cc(C(=O)Nc2nnc(-c3sccc3C)s2)cc(OC)c1OC	i	i	i	i	50µM	i
CCc1ccc(S(=O)(=O)/N=C2\C=C(NS(=O)(=O)c3ccccc3)C(=O)c3ccccc32)cc1	i	nt	?	i	i	i
CCC(O)OC(O)CC (centres undefined)	nt	i	nt	nt	nt	nt
C=CCOC(=O)C1=C(C)NC(SCC(=O)OCC)=C(C#N)C1c1ccc(O)c(OC)c1 (centres undefined)	i	i	-54	i	i	i
O=C(Nc1ccc2nc(-c3ccco3)c(-c3ccco3)nc2c1)N1CCCC1	11µM	7.1µM	nt	nt	nt	nt
CCCCOc1ccc(-c2c(C(=O)Nc3ccccc3)c(C)[nH]c(=S)c2C#N)cc1	i	i	-53	i	i	i
COc1cccc(/C=N/NC(=O)c2cc3cc([N+](=O)[O-])ccc3s2)c1O	50.1µM	i	i	?	35.5µM	?
COc1ccc(NC(=O)Cn2ncc(Cl)c(Cl)c2=O)cc1S(=O)(=O)N1CCOCC1	i	i	-78	i	?	i
COP(=O)(OC)c1ccc(NCc2cc(O)ccc2O)cc1	79µM	nt	i	i	56µM	nt
C/C=C/COC(=O)c1[nH]c2c(c1C)C(=O)CC(c1ccco1)C2 (centres undefined)	i	i	i	i	?	?
Oc1ccc(/C=N/NC(=S)NCc2ccco2)cc1	i	i	i	i	i	i
COc1cc(/C=N\N=C2/SC(CC(=O)O)C(=O)N2c2ccc(O)cc2)ccc1O (centres undefined)	i	i	nt	i	i	i
c1ccc(-c2nc3ccccc3[nH]2)cc1	i	nt	i	i	i	i
CC(=O)Nc1ccc(S(=O)(=O)N2CCN(S(=O)(=O)c3c(F)cccc3F)CC2)cc1	nt	i	nt	nt	nt	nt
O=C1NC(=S)SC1=Cc1ccccn1	nt	nt	?	nt	i	nt
CC[C@H](C)/C=C(C)/C=C/C(=O)Cc1cc(O)c(C)c(O)c1C=O	i	nt	-57.2	i	i[11.6 µM]	i
O=c1cc(-c2ccc(O)c(O)c2)oc2cc(OC3OC(CO)C(O)C(O)C3O)cc(O)c12 (centres undefined)	nt	i	nt	nt	nt	nt
Cc1ccc(C)c(N2C(=N)S/C(=C\c3ccc(-c4ccccc4C(=O)O)o3)C2=O)c1	i	nt	-52	i	?	i
O=C(O)c1ccc(COc2ccccc2/C=C2/NC(=O)N(c3cccc(Cl)c3)C2=O)cc1	56µM	25µM	-50	i	?	i
COc1ccc(C(=O)Nc2cccc(/C=C(\CCC(=O)O)c3nc4ccccc4s3)c2)cc1	?	nt	-56	i	i[11.6 µM]	i
O=C(CN1C(=O)/C(=C2/SC(=S)N(CCS(=O)(=O)O)C2=O)c2ccccc21)Nc1cccc(Br)c1	?	nt	-57	?	?	?
SMILES	FEN1 inhibitor	TDP1 inh	PI5P4K alpha inh	PGK inhibitor	WRN inhibitor	Tb PFK block
CCCCCCCCCCCCOC(=O)N1CCN(/[N+]([O-])=N/Oc2ccc([N+](=O)[O-])cc2[N+](C)=O)CC1	i	nt	nt	nt	nt	nt
CC1(OC(=O)c2cccs2)C(=O)C=C2C=C3CCCN3C=C2C1=O (centres undefined)	?	nt	-60	?	?	i
Cc1csc(CNc2ncnc3ccc(-c4ccco4)cc23)c1	nt	nt	nt	nt	nt	i
CC(=O)Sc1nc(-c2ccccc2)[nH]c1S(=O)(=O)c1ccc(C)cc1	i	i	-81	i	?	i
C[C@H](NC(=O)CNC(=O)[C@@H](NC(=O)[C@H](Cc1ccccc1)NC(=O)CNC(=O)CNC(=O)[C@@H](N)Cc1ccccc1)[C@@H](C)O)C(=O)N[C@@H](CCCN=C(N)N)C(=O)N[C@@H](CCCCN)C(=O)N[C@@H](CO)C(=O)N[C@@H](C)C(=O)N[C@@H](CCCN=C(N)N)C(=O)N[C@@H](CCCCN)C(N)=O	nt	i	nt	nt	nt	nt
COc1cc2[nH]c(=S)nc(NC3CCCCCC3)c2cc1OC	45µM	i	i	i	?	i
